Assay outcomes from PubChem.
MARV entry inh – qHTS for inhibitors of binding or entry into cells for Marburg Virus | Potency, µM (doses to about 37.8 µM), for the others: at the highest dose activity change, negative = inhibition, hits mostly inhibitors | Marburg virus pseudotyped entry inhibition, cell reporter | 300,000 compounds, 1.8% hits; calls by dose curve; tested in HEK293 cells; also: potency is read from the fitted curve at half-maximal effect
HCMV inh – qHTS Assay for inhibitors of the human cytomegalovirus (HCMV). HFF cells, HCMV-luciferase reporter, 72 h; stronger effect = lower value. activity change, negative = inhibition, % at 57.5 µM. 410,000 compounds, 4.5% hits. AID 1259415, 2018; in the data active = activity change below about -60%; inconclusive = no clear call, values can overlap the other calls; inactive = above about -39%
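After 16 h attachment at 37C, HFF cells received test compound and HCMV-luciferase (1 PFU/cell); reporter luminescence read 72 h later, data normalized against buffer-only and known inhibitor Salinomycin.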
FMDV inh – High Throughput Screening for Foot and Mouth Disease Virus Antivirals. FMDV antiviral cell-based qHTS. Potency, µM (titrated, usually from 57.9 µM), for the others: at the top dose activity change, negative = inhibition, usual class: inhibitors. 410,000 compounds, 1.2% hits; calls by dose curve; tested in HEK293T cells; also: read-out not given here; potency is read from the fitted curve at half-maximal effect; nearly all actives have a fitted effect of over 45% in size
Lassa entry inh – qHTS for Inhibitors of binding or entry into cells for Lassa Virus; Lassa virus pseudotype entry inhibition, cell reporter; Potency, µM (series often up to 37.9 µM), without a hit: top-dose activity change, negative = inhibition, actives largely listed as inhibitors; 300,000 compounds, 1.2% hits; AID 540256, 2011; calls by dose curve; tested in HEK293 cells; also: potency is read from the fitted curve at half-maximal effect; nearly all actives have a fitted effect of over 50% in size
* marks the source's active call; other numbers are inactive results; ? = inconclusive; · = not tested or not shown; [ ] = remark or other dose. A selection: hits, their analogues and other compounds. The true share with any hit is near 6.2%. % is scaled to controls: 0 for no effect and ±100 for the full control effect.

SMILES | MARV entry inh | HCMV inh | FMDV inh | Lassa entry inh
CS(=O)(=O)Nc1cccc(C(=O)CC2(O)C(=O)Nc3ccccc32)c1 (stereo unspecified) | 9% | -68* | -2% | 8%
COc1ccc(C(=O)/C=C2/C(=O)Nc3ccccc32)cc1 | · | -13 | 3.2µM* | ·
C/C(Cl)=C\Cn1c(N2CCCC2)nc2c1c(=O)[nH]c(=O)n2C | -23% | -89* | -13% | 5%
N#Cc1cnn(-c2nc(SCc3ccccc3)nc3sc4c(c23)CCCC4)c1N | -29% | -101* | -21% | -25%
O=C1Nc2ccccc2/C1=C/c1nc2ccccc2c(=O)n1-c1ccc(O)cc1 | ? | ? | 2% | ?
CCC(NC(=O)COC(=O)C1CC2CCCC(C1)C2=O)c1ccc(Br)cc1 (stereo unspecified) | 1% | -22 | -15% | ?
Cc1c(O)ccc(/C=N/Nc2nc(-c3cccnc3)nc3ccccc23)c1O | · | -75* | 42% | ·
CCOC(=O)[C@H]1[C@H]2COc3cc(OC)ccc3[C@@H]2N2C(=O)N(c3cccc(F)c3)C(=O)[C@@]12C | · | ? | -14% | ·
COc1ccc(-c2csc3ncnc(NCCN4CCOCC4)c23)cc1 | ? | -66* | ? | ?
Cn1c(=O)[nH]c(=O)c2[nH]c(N(Cc3ccccc3)Cc3ccccc3)nc21 | -3%[46.1 µM] | 75 | 40µM* | ?
C=Cn1ccnc1P(=S)(c1ccccc1)c1nccn1C=C | 1%[46.1 µM] | -25 | 2% | 6%
CCC(CO)Nc1nc(CN2CCCCC2)nc2scc(-c3ccccc3)c12 (stereo unspecified) | ? | -69* | -18% | -26%[46.1 µM]
COCCCN=C1NN=C(c2cc(C)n(-c3ccccc3)c2C)CS1 | -2%[46.1 µM] | -36 | 9% | -21%[46.1 µM]
Cc1ccc(-c2nnc(Nc3ccc(F)cc3)c3ccccc23)cc1S(=O)(=O)N1CCN(C)CC1 | -23%[46.1 µM] | -102* | -20% | ?
CC(=O)N1CCCc2ccc(NC(=O)c3ccc(OC(C)C)cc3)cc21 | · | -61* | 11µM* | ?
Cc1cc(/C=N/n2cnnc2)c(C)n1-c1ccc(OCc2ccc(Cl)cc2)cc1 | ? | -92* | ? | ?
CCCNC(=O)C(=O)c1cccn1-c1ccsc1C(=O)OC | 10% | 19 | 18% | -1%
O=[N+]([O-])c1cc(C(F)(F)F)cc([N+](=O)[O-])c1NCCNC(=S)Nc1ccc(Cl)c(Cl)c1 | ? | -93* | -23% | ?
CCOc1ccc(CCNC(=O)C2CCN(C(=O)N3CC(CC)Oc4ccc(C)cc43)CC2)cc1 (stereo unspecified) | · | -21 | 28µM* | -17%[46.1 µM]
CCC(=O)N1c2ccc(S(=O)(=O)CCC(=O)Nc3ccc(Br)c(C)c3)cc2CC1C (stereo unspecified) | 3%[46.1 µM] | -72* | 0% | -19%[46.1 µM]
C[C@H]1CN(CCc2ccccc2)C(=O)[C@@H]1CC(=O)Nc1ccccc1 | · | -75* | 2% | ·
COc1cc2c(cc1OC)CN(C(=O)c1cccc(S(=O)(=O)N3CCc4ccccc43)c1)CC2 | 4µM* | ? | -34% | 4µM*
Fc1ccccc1N=C1NN=C(c2ccccc2)CS1 | 11µM* | -98* | 34% | ?
Cc1ccc(-c2csc3ncnc(SCC(=O)O)c23)cc1 | 3%[46.1 µM] | 21 | -9% | -4%
Cc1cc(C)n2nc(C(=O)NC(c3ccccc3)c3ccccc3)nc2n1 | ? | -74* | -21% | ?
SMILES | MARV entry inh | HCMV inh | FMDV inh | Lassa entry inh
CCCCCCn1c(N2CCC(C)CC2)nc2c1c(=O)[nH]c(=O)n2C | -14% | -19 | 20µM* | ?
Cc1cc(C(=O)CN2C(=O)c3ccccc3S2(=O)=O)c(C)n1-c1ccccc1 | 8.9µM* | -89* | ? | 1.6µM*
CCN(CC(=O)N1CCN(Cc2ccccc2)CC1)S(=O)(=O)c1ccccc1 | 0% | -1 | -14% | 0%
Cn1nnnc1Sc1ncnc2scc(-c3cccc(C(F)(F)F)c3)c12 | · | -99* | 22µM* | ·
CCn1c(=O)c(C(=O)Nc2ccccn2)c(O)c2ccccc21 | 12%[46.1 µM] | 25 | -6% | 29%[46.1 µM]
CCOC(=O)C1CCCN(C(=O)c2ccc3c(c2)N(Cc2cccc(Cl)c2)C(=O)c2ccccc2S3(=O)=O)C1 (stereo unspecified) | · | -63* | -3% | ?
Cc1ccc(S(=O)(=O)NCCC(=O)N2CCN(Cc3ccccc3)CC2)cc1 | -7% | -6 | · | -1%
C[C@]12CC[C@H]3[C@@H](CC[C@]4(O)C[C@@H](O)CC[C@]34C=O)[C@@]1(O)CC[C@@H]2C1=CC(=O)OC1 | · | -99* | ? | ·
Cc1cccc(C)c1NS(=O)(=O)c1ccc(OCCNS(C)(=O)=O)cc1 | -21%[46.1 µM] | -18 | -13% | ?
C#CCN(C[C@@H]1[C@@H](OC(=O)NCc2ccco2)[C@@H](OC(=O)NCc2ccco2)Cn2c(=O)ccc(=O)n21)S(=O)(=O)c1ccc(C)cc1 | · | -101* | 6.3µM* | ·
O=C(Nc1ccc(Oc2ccc3nc(NC(=O)c4ccccc4)[nH]c3c2)cc1)Nc1cc(C(F)(F)F)ccc1F | · | · | · | 6.3µM*
COc1ccccc1NC(=O)COc1ccc(-c2nn(C)c(=O)c3ccccc23)cc1 | -3%[46.1 µM] | 50 | 18µM* | -7%[46.1 µM]
Cc1cc(C(=O)NNc2ccc(Cl)cc2)no1 | 4.5µM* | -35 | 1% | -8%[46.1 µM]
CCN(CC)C(=O)c1ccc(-c2nnc(Nc3ccc(O)cc3)c3ccccc23)cc1 | · | -75* | -24% | ·
COc1ccc(OC)c(C(=O)CCCC(=O)c2cc(OC)ccc2OC)c1 | · | -61* | -2% | ·
CC(=O)N(Cc1cc(=O)[nH]c2ccccc12)c1cccc(C)c1 | 9% | -6 | -3% | 1%
COc1cc(/C=C/C(=O)OCC(=O)c2c(N)n(C)c(=O)n(C)c2=O)ccc1O | -10%[46.1 µM] | -12 | -9% | -4%[46.1 µM]
C/C(=N\OCC(=O)Nc1c(C)cc(C)cc1C)c1ccc2c(c1)OCCO2 | 10% | -3 | ? | 18%
COc1ccc(/C=C2\CCCCC2=O)cc1 | -4%[46.1 µM] | 58 | 11% | ?
O=c1[nH]c(SCc2ccc([N+](=O)[O-])cc2)nc2c1CCCC2 | -18%[46.1 µM] | 19 | -15% | -1%[46.1 µM]
CCOC(=O)c1ccc(Nc2nc3nonc3nc2Nc2cccc(C)c2C)cc1 | ? | -97* | ? | ?
CC/C(=C\c1oc2cc3ccccc3cc2[n+]1CC)Nc1ccccc1 | -12%[14.2 µM] | ? | 22µM* | ?
COc1cc(NS(C)(=O)=O)ccc1Nc1c2ccccc2nc2ccccc12 | 0.73µM* | -97* | -18% | 0.58µM*
CCCOc1ccc(-c2nnc(-c3ccco3)o2)cc1 | ? | 12 | ? | 8.2µM*
COc1ccc(C(NC(=O)C2CCN(CCCOc3ccccc3)CC2)c2cccs2)cc1 (stereo unspecified) | · | -103* | -18% | ·
SMILES | MARV entry inh | HCMV inh | FMDV inh | Lassa entry inh
CC(C)Cn1c(SCC(=O)NCc2ccco2)nnc1-c1ccncc1 | 1%[46.1 µM] | -13 | 3% | 1%
COc1ccc(C(=O)n2ccc(C)n2)cc1Br | 1% | · | · | ·
Nn1c(=O)c2ccccc2n2c(SCc3ccccc3)nnc12 | 1% | -31 | 27% | 0%
CCCCCn1c(=O)c(C(=O)Nc2ccccn2)c(O)c2ccccc21 | · | -98* | -17% | ·
COc1ccc(C)cc1NC(=O)CSc1nc2ccccc2nc1N1CCOCC1 | ? | 20 | 15% | ?
Cc1oc2c(c1C(=O)NCc1cccnc1)C(=O)c1ccccc1C2=O | · | · | 3.2µM* | ·
CC(=O)N/C(=C\c1ccccc1)C(=O)OCC(=O)NC1CCCC1 | 11% | -16 | 3% | 4%
O=C(Nc1cccc(Cl)c1)C1CCCN(c2ncnc3c2nc2n3CCCCC2)C1 (stereo unspecified) | ? | 14 | ? | ?
